Screening results deposited in PubChem by National Center for Advancing Translational Sciences (NCATS).
This is a sample that favours compounds with a hit; in the whole collection about 10% have one here.
ELG1 repair inh: qHTS screen for small molecules that inhibit ELG1-dependent DNA repair in human embryonic kidney (HEK293T) cells expressing luciferase-tagged ELG1; HEK293T ELG1-luciferase reporter, luminescence, 16 h; DNA damage induced by 5-fluorouridine; Potency, µM (highest dose often 46.1 µM), for inactives: top-dose activity change, negative = inhibition, most hits filed as inhibitors; 330,000 tested, 2.3% active; AID 504467, 2011; note: % is set by controls: 0 for no effect and ±100 for the full control effect; nearly all actives have a fitted effect of over 55% in size
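Cells (2,000 per well) received 5-fluorouridine plus test compound or DMSO and were incubated 16 hr at 37 °C, 5% CO2. Luciferase activity was read by luminescence 30 min after ONE-Glo addition; signal suppression marked inhibition of damage-induced ELG1 function.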
MCF10A rerep: A quantitative high throughput screen for small molecules that induce DNA re-replication in MCF 10a normal breast cells; MCF 10A DNA re-replication, Hoechst nuclear intensity, 48 h; Potency, µM (titrated, usually from 46.1 µM), for inactives: at the top dose activity, positive = re-replication, actives largely listed as activators; 350,000 tested, 2.9% active; AID 624296, 2012; note: % of control where 0% means no effect; nearly all actives have a fitted effect of over 50% in size
RORgamma inh: qHTS for inhibitors of ROR gamma transcriptional activity; AID 2551, 2010; Potency, µM (highest dose often 53.6 µM), inactives show top-dose activity change, negative = inhibition, hits mostly inhibitors; Drosophila S2 Gal4-RORgamma UAS-luciferase reporter, 20 h; 310,000 tested, 5.4% active; Nuclear receptor ROR-gamma (Mus musculus), P51450; note: % is set by controls: 0 for no effect and ±100 for the full control effect; nearly all actives have a fitted effect of over 60% in size
Target sequence (P51450 whole entry, looked up, the tested form may be a part): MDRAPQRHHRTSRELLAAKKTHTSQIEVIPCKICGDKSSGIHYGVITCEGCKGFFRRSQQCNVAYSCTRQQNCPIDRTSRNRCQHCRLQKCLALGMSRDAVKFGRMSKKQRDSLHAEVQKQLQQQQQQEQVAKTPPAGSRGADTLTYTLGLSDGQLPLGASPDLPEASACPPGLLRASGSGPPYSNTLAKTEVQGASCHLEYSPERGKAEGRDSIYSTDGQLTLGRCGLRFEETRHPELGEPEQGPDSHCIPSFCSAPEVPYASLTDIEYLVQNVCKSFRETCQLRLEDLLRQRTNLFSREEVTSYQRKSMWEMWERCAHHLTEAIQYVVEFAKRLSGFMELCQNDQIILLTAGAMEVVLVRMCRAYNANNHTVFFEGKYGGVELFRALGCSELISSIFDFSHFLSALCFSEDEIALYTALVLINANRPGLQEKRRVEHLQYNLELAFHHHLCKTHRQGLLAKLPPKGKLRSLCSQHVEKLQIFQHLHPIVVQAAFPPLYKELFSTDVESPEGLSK
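Compounds are pin-transferred onto Drosophila Schneider cells expressing a copper-inducible Gal4–ROR gamma transactivation domain fusion. After 1 hr, copper sulfate is added to 700 uM final; luciferase is read 20 hr later.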
VP16 counter: VP16 counterscreen qHTS for inhibitors of ROR gamma transcriptional activity; Drosophila S2 Gal4-VP16 UAS-luciferase, luminescence, 20 h; Potency, µM (highest dose often 53.6 µM), inactives show at the top dose activity, negative = inhibition, usual class: inhibitors; AID 2546, 2010; 310,000 tested, 3.5% active;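 note: Gal4-VP16 expression switched on by copper sulfate through the metallothionein promoter; % is set by controls: 0 for no effect and ±100 for the full control effect; nearly all actives have a fitted effect of over 50% in size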
SW480 rereplic: A quantitative high throughput screen for small molecules that induce DNA re-replication in SW480 colon adenocarcinoma cells | SW480 DNA re-replication, Hoechst DNA content imaging, 48 h | Potency, µM (top dose mostly 46.1 µM), for inactives: top-dose re-replication activation, most hits filed as activators | 340,000 tested, 1.8% active; note: % of control where 0% means no effect; nearly all actives have a fitted effect of over 55% in size
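Image-based DNA-content assay: after two days of treatment, nuclei were labelled with the DNA dye Hoechst and imaged, and hits were compounds raising the count of nuclei showing high fluorescence intensity.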
* marks the source's active call; other numbers are inactive results; ? = inconclusive; . = no result given; [ ] = another dose, or the depositor's remark. Calls come from the whole dose curve; as a rule, active = well fitted curve in the direction sought with a large enough effect; inconclusive = small, poorly fitted or top-dose-only effect, or another doubt; inactive = no such curve, though single readings can be large; an effect the other way counts as inactive or inconclusive. Potency is the fitted concentration of half-maximal effect.

SMILES	ELG1 repair inh	MCF10A rerep	RORgamma inh	VP16 counter	SW480 rereplic
Cn1c(=NC(=O)CCl)sc2ccccc21	?	15µM*	?	?	?
COc1ccccc1CNC(=O)c1c(N)n(CCCN2CCOCC2)c2nc3ccccc3nc12	?	?	-20%	?	?
CCOCCCNC(=S)N(Cc1ccco1)Cc1cc2cc3c(cc2[nH]c1=O)OCCO3	?	21%	?	7%	-25%
CC1Cc2ccccc2N1C(=O)CN1CCC(n2nnc3cc(C(F)(F)F)ccc32)CC1 (stereo unspecified)	21µM*	-4%	39%	4µM*	10%
O=Cc1cn(-c2ccccc2)nc1-c1ccccc1	?	14%	19%	14%	10%
CN(Cc1nc(-c2ccncc2)no1)S(=O)(=O)c1ccccc1	5%	0%	2.5µM*	9%	-2%
COc1ccc(NC(=O)CSc2nnc(-c3ccccc3)n2Cc2ccco2)c(OC)c1	13µM*	-1%	0%	4%	2%
O=C(CSc1nnnn1-c1ccccc1)Nc1ncc(Cc2ccccc2Cl)s1	1%	-3%	-6%	-22%	-4%
COCc1cc(C)n(CC(=O)NCc2ccccc2)c(=O)c1C#N	5%	1%	4%	10%	18µM*
Cn1cc(SCC(=O)NCc2ccc(F)cc2)c2ccccc21	10%	4%	11%	9%	2%
COc1ccc(-c2noc(=O)n2Cc2ccc(F)cc2Cl)cc1	-8%	4%	-12%	6%	1%
O=C(COc1ccc(Cl)cc1)Nc1nnc(-c2ccc3c(c2)CCCC3)o1	?	-1%	-75%	?	-11%
CN(C)S(=O)(=O)c1ccc(N2C(=O)CC2(/C=C/c2ccccc2)C(=O)NC2CCCC2)cc1 (stereo unspecified)	-7%	-69%	4%	?	-1%
O=C(Nc1ccccc1)Nc1nnc(CSCc2ccccc2Cl)s1	?	15µM*	?	?	.
CCOC(=O)C1=NN(C(=O)COc2ccccc2)C(O)(c2ccc(Cl)cc2)C1 (stereo unspecified)	8%	-2%	3.5µM*	11µM*	-9%
COc1ccc(Cc2noc(CN3CCCC(C(=O)c4cccs4)C3)n2)cc1OC (stereo unspecified)	18µM*	-9%	32%	1%	31%
Cc1cccc(C)c1NC(=O)CSc1cc(C(=O)c2nccn2C)c2ccccc2n1	15µM*	11%	15%	2%	4%
Cc1ccc(-c2cnc(NC(=O)CCC(=O)N3CCCCC3)n2C)cc1	-1%	17%	3.5µM*	7.9µM*	-2%
Cc1ccc(O)c(C=Nc2ccc3[nH]ncc3c2)c1	-3%	0%	-7%	?	-8%
Cc1ccc(NC(=O)c2ccc(OC(=S)N3CCOCC3)cc2)cc1	?	2%	12%	4%	-1%
Cc1cccc(NC(=O)CNC(=O)CN2C(=O)NC3(CCc4ccccc43)C2=O)c1C (stereo unspecified)	10%	1%	.	.	-1%
CCn1c(-c2ccc(N(C)C)cc2)nc2ccccc21	?	15%	6.3µM*	?	8%
Cc1nc2ccccc2c2oc(C(=O)N3CCc4ccccc4C3)cc12	26µM*	5%	-8%	2%	-2%
CC(C)(C)c1cc(NS(=O)(=O)c2ccc(Br)s2)no1	2%	-29%	18%	-18%	-3%
COc1cccc(-c2csc(N3CCN(C(=S)Nc4cccc(Cl)c4)CC3)n2)c1	-9%	20%	2.8µM*	18µM*	-4%
SMILES	ELG1 repair inh	MCF10A rerep	RORgamma inh	VP16 counter	SW480 rereplic
CCC(CC)C(=O)Oc1c(C(=O)N(C)C)cccc1-c1ccccc1	.	3%	.	.	-4%
Cc1cccc(-n2ncc3c(N4CCCc5ccccc54)ncnc32)c1	?	12µM*	18%	-1%	21µM*
CCOC(=O)C(NC(=O)c1cccc(Cl)c1)(OCc1ccc(F)cc1)C(F)(F)F (stereo unspecified)	?	17%	?	20µM*	-3%
C=CCN=C1S/C(=C\N(C)C)C(=O)N1S(=O)(=O)c1ccc(C)cc1	2.1µM*	3%	.	.	-6%
O=C(Nc1ccc(Cl)cc1)Nc1ccc2c(c1)N1CCN=C1S2	23µM*	?	8%	-9%	9%
CCC(C)(C)NC(=S)Nc1ccccc1C	-6%	?	4µM*	11µM*	-28%
COc1ccc(CN2C(=O)COc3ccccc32)cc1	8%	-10%	-10%	-4%	2%
Cc1cccc(CC2S/C(=N/c3ccccn3)NC2=O)c1 (stereo unspecified)	-16%	?	1.3µM*	?	-3%
COc1ccc(NC(=O)COc2ccccc2C)cc1S(=O)(=O)N1CCCCC1	?	9%	.	.	5%
O=C(CN1c2cccc3cccc(c23)S1(=O)=O)Nc1ccc(F)c(F)c1F	23µM*	?	.	.	11%
COC(=O)Nc1ccc(S(=O)(=O)N2c3ccccc3CCC2C)cc1 (stereo unspecified)	?	-1%	-26%	-18%	9%
CCC(=O)OCC(=O)C1(OC(=O)CC)[C@H](C)C[C@H]2[C@H]3[C@H]([C@@H](O)C[C@@]21C)[C@@]1(C)C=CC(=O)C=C1C[C@H]3Cl (stereo partly specified)	1%	1%	.	.	?
COc1ccc(OC)c2[nH]c(=O)c(CCNC(C)=O)cc12	-1%	14%	-13%	0%	-6%
CC(=O)c1sc(NC(=O)COc2ccc([N+](=O)[O-])cc2)nc1C	-5%	?	-8%	-3%	?
CCOc1ccc(S(=O)(=O)N(C(=O)c2ccco2)c2cc3sc(=O)oc3c3ccccc23)cc1	?	?	?	?	2%
COc1ccccc1-c1nccc(NCc2cccnc2)n1	.	.	15%	-10%	.
Cc1ccc(S(=O)(=O)N(CC(=O)N/N=C/c2cccc3c2OCCO3)c2ccccc2F)cc1	-18%	?	0%	4%	23%
